Measured values as given in PubChem BioAssay (NCI).
Several values for one entry are separate records, joined by “and”; a condition that tells them apart may be missing. Equal values may be shown once. This is part of a sample that, as a whole, favours compounds with a hit. Of some 83,000 tested, about 20% had one in any assay.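 Treatment: one concentration, 48 hours, 96-well format. Scoring: percent growth, with anything below 10 considered active.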 Unmarked numbers belong to inactive results. Activity calls are given as the source filed them.

These compounds were tested on SF-268 CNS (assay: NCI-60 one-dose screen, 48 h (100 = growth as untreated, 0 = no growth, -100 = all killed)). Settings: 10 µM unless noted.

`O=c1ccc(Cn2c(C(F)(F)F)cc3c(Cl)ncnc32)c[nH]1` was tested. Which growth did it give?
Its growth is -22.9% (active).

How did the growth turn out when `CC[C@]12C=CCN3CC[C@]4(C(=C(C(=O)OC)C1)Nc1cc(OC)c([C@@H]5[C@H]6O[C@H]6[C@@]6(CC)CC(C(=O)OC)=C7Nc8cc(O)ccc8[C@@]78CCN5[C@@H]68)cc14)[C@@H]32` was run?
Its growth is 22.3%.

With `COc1ccc2[nH]cc(-c3cc4nc(-c5cn(C)c6ncccc56)cc(N)n4n3)c2c1` as the compound, how does the growth read?
Its growth is 32.8%.

With `COc1ccc2[nH]c(=O)cc(-n3ncc(C(=O)/C=C/c4cc(OC)c(OC)c(OC)c4)c3C)c2c1` as the compound, how does the growth read?
Its growth is 8.19% (active).

How did the growth turn out when `COc1ccc(/C=C/c2nc3ccccc3n3c(-c4cccc([N+](=O)[O-])c4)nnc23)cc1` was run?
The growth was -16.4% (active).

Which growth does the source give for `O=C(Nc1ccc(Cl)c(C(F)(F)F)c1)N1CCN(c2cc(-c3cn(-c4ccccc4)nc3-c3cccc(O)c3)ccn2)CC1` here?
Its growth is 2.35% (active).

For `O=C1Nc2ccccc2/C1=C/C(=O)c1cc2ccccc2oc1=O`, which growth is on record?
The growth was 105%.

`CN1CCN(C(=O)Oc2cc3c(c4ccccc24)[C@H](CCl)CN3C(=O)c2cc3cc(OCCCN4CCC4)ccc3[nH]2)[C@H]2CSSC[C@H]21` was tested. Which growth did it give?
The growth was -9.36% (active).

`NS(=O)(=O)c1ccc(Nc2nc(N/N=C/c3cc(Br)c(O)c(Br)c3)nc(Nc3ccccc3)n2)cc1` was tested. Which growth did it give?
The growth was 21%.

How did the growth turn out when `COc1ccc2c(c1)C(Sc1ccc(Cl)cc1)c1c(nc(N)c(C#N)c1N)O2` (configuration not stated) was run?
The growth was 46%.

Which growth does the source give for `CS(=O)(=O)Nc1cccc(-n2c(COc3ccc(OC(F)(F)F)cc3)nc3ccccc32)c1` here?
Its growth is 90% and 113%.

How did the growth turn out when `OCCn1cc(-c2nc3ccc4[nH]ncc4c3c3c2CCCC3)cn1` was run?
The growth was 64%.

`Cn1cc(-c2cc(N)n3nc(-c4c[nH]c5ccc(F)cc45)cc3n2)c2cccnc21` was tested. Which growth did it give?
The growth was -27% (active).

`COc1ccc2c(c1)N=c1c-2cc2c(O)[nH]c(=S)n2c1=O` was tested. Which growth did it give?
Its growth is 84.4%.

With `O=C(NN1C(=O)/C(=C/C=C/c2ccc([N+](=O)[O-])o2)SC1=S)c1ccncc1` as the compound, how does the growth read?
The growth was -75.7% (active).

`Cn1cc(-c2cc(N)n3nc(-c4c[nH]c5ccccc45)cc3n2)c2cc(Br)ccc21` was tested. Which growth did it give?
The growth was -39.8% (active).

How did the growth turn out when `Cn1cc(-c2cc(N)n3nc(-c4c[nH]c5ccccc45)cc3n2)c2ccccc21` was run?
Its growth is -51.3% (active).

How did the growth turn out when `O=C1c2cccc3c(N4CCN(c5ccccc5)CC4)ccc(c23)C(=O)N1c1cccc(-c2nn(-c3ccccc3)cc2-c2nc3ccccc3s2)c1` was run?
Its growth is 101%.

Which growth does the source give for `O=C(c1ccc(O)cc1)C1[C@H](c2ccccc2Br)[C@@H](c2ccccc2)NC12C(=O)Nc1ccccc12` (some centres not stated) here?
Its growth is 49.1%.

How did the growth turn out when `COc1ccc(-c2cc(C(=O)N=Nc3c(O)[nH]c4ccc(Cl)cc34)c3ccccc3n2)cc1` was run?
The growth was 68.8%.

For `CC(C)(C)OC(=O)N1CCC2(CC1)Oc1ccccc1[C@H]1CC(c3ccc(Br)cc3)=NN12`, which growth is on record?
The growth was 55.9%.

With `Cc1cc(C(NC(=O)CCCCCNc2cccc3c2C(=O)N(C2CCC(=O)CC2=O)C3=O)c2cccc(N(C)C)c2)c(O)c2ncccc12` (configuration not stated) as the compound, how does the growth read?
Its growth is 20.5%.

`O=C(c1ccc(O)cc1)C1[C@H](c2ccc(Cl)cc2)[C@@H](c2ccccc2)NC12C(=O)Nc1ccc(Br)cc12` (some centres not stated) was tested. Which growth did it give?
Its growth is 3.93% (active).

How did the growth turn out when `Cc1ccc(C(=O)C[n+]2cccc3c4ccccc4ccc32)cc1` was run?
Its growth is 42.8%.

For `C#CCN(C)CCCOc1ccc(N(CC)C(=O)c2cc(C(C)C)c(O)cc2O)cc1Cl`, which growth is on record?
The growth was 28.2%.

For `O=C(OCCOCCO)N(c1cccc(Br)c1)c1nc(SCCN2CCOCC2)nc2c1cnn2CC(Cl)c1ccc(Br)cc1` (configuration not stated), which growth is on record?
The growth was 5.17% (active).

`COc1ccc(-c2nc3ccc(-c4nnc(SCC(=O)Nc5ccc(/C(C)=N\O)cc5)o4)cc3[nH]2)cc1` was tested. Which growth did it give?
The growth was 49.4%.

Which growth does the source give for `Clc1ccc2c(NCCNC34CC5CC(CC(C5)C3)C4)ccnc2c1` here?
The growth was -62.2% (active).

For `CCOc1ccc(-c2cc(-c3cc(C(C)C)c(O)cc3C)nn2-c2ccc(S(N)(=O)=O)cc2)cc1`, which growth is on record?
The growth was 44.1%.

With `Cc1ccc(N=Nc2c(N)nn3c(-c4cc5cc(Br)ccc5oc4=O)ccnc23)cc1` as the compound, how does the growth read?
The growth was 16%.

With `COc1ccc(SC2c3cc(OC)ccc3Oc3nc(N)c(C#N)c(N)c32)cc1` (configuration not stated) as the compound, how does the growth read?
Its growth is 78.8%.

With `O=C1Nc2ccc(F)cc2/C1=C/C(=O)c1cc2ccccc2oc1=O` as the compound, how does the growth read?
Its growth is 106%.

Which growth does the source give for `COc1ccc2[nH]cc(-c3cc(N)n4nc(-c5c[nH]c6ccccc56)cc4n3)c2c1` here?
Its growth is 80.4%.

With `O=C1Nc2cc(-c3ccc(NS(=O)(=O)c4ccc(F)c(Cl)c4)cc3)ccc2/C1=C/c1ccc[nH]1` as the compound, how does the growth read?
Its growth is 60.1%.

With `CCOC(=O)/C(F)=C/C1CC1C1CCN(C(=O)OC(C)(C)C)CC1` (configuration not stated) as the compound, how does the growth read?
Its growth is 98.6%.

For `CN1CCN(CCS(=O)(=O)Nc2cc(-c3ccc4ncnc(Nc5ccc(F)c(Cl)c5)c4c3)cnc2Cl)CC1`, which growth is on record?
The growth was 40.8%.

For `N#Cc1cc(-c2ccc3ncnc(N4CCc5cc(F)c(Cl)cc54)c3c2)cnc1N`, which growth is on record?
Its growth is 46.5%.
